From PubChem BioAssay (NCATS)
Values joined by “and” are separate entries in the source; they are usually repeats but may differ in a detail not shown here. Equal entries are not always repeated. Records with an inconclusive call do not appear. A call without a number means that no potency is given here. Where a structure was tested more than once in an assay, its records may differ in their call. Active and inactive are the calls of the source. Unless noted, the call rests on the fitted dose curve; in most records, active means well fitted curve in the direction sought with a large enough effect; inconclusive means small, poorly fitted or top-dose-only effect, or another doubt; inactive means no such curve, though single readings can be large; an effect the other way counts as inactive or inconclusive.

Key:
[1] = target: Glucocorticoid receptor (Homo sapiens) (UniProt P04150); test: GR-GFP Redistribution (AID 450;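 active means compounds whose dose series gives a full or clear partial fitted curve of increased nuclear translocation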; further: potency means the concentration at half of the fitted maximal effect); settings: U2OS GR-GFP nuclear translocation, laser cytometry, 2 h
Chain of Glucocorticoid receptor (Homo sapiens) (P04150 whole entry, looked up): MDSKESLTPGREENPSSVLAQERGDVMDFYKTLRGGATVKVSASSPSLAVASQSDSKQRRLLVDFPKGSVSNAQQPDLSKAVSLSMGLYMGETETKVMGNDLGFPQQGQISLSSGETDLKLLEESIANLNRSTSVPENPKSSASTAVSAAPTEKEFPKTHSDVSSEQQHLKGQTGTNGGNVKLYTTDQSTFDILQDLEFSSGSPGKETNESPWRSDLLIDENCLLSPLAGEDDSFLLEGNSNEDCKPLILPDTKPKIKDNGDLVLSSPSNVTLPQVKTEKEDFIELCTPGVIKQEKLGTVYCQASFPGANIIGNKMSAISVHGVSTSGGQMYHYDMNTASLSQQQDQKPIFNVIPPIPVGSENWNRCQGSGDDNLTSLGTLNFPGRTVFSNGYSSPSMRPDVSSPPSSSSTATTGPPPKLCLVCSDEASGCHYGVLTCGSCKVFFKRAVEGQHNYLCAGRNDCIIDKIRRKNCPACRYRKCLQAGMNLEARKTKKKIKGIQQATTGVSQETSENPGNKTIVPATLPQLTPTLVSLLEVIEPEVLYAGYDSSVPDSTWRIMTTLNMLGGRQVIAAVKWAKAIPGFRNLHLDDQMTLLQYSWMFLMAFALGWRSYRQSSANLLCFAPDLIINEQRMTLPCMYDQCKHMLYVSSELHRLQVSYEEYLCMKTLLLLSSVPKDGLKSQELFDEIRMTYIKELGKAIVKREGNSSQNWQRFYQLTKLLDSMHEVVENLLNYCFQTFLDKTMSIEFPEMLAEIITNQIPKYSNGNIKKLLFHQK

[2] = target: Mitogen-activated protein kinase 10 (Mus musculus) (UniProt Q61831); test: JNK3 AlphaScreen Assay (AID 530; active means well fitted curve in either direction with a large enough effect, not every such curve was filed as active;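 further: kinase came from lysate of stimulated human HepG2 cells; signal reports phosphorylation of biotinylated GST-cJun 1-79 at Ser73 with 10 µM ATP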); settings: JNK3 lysate, c-Jun phosphorylation; series mostly up to 57.1 µM
Procedure, shortened: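 Activity was read by AlphaScreen after JNK3-containing HepG2 lysate (cytokine pre-activated) phosphorylated biotinylated GST-cJun with 10 uM ATP at room temperature. Phospho-Ser73 cJun antibody with Protein-A acceptor beads provided detection.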

[3] = Cell Viability - N2a (AID 540); settings: N2a mouse neuroblastoma cell viability; activity change, negative = cytotoxicity: at 92.2 µM (top of the series);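 further: cells exposed to compound for 40 h at 37 °C; nearly all actives have a fitted effect of over 45% in size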; further: potency means the concentration at half of the fitted maximal effect
Procedure, shortened: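 Cytotoxicity was scored as loss of cellular ATP in N2a cells, a mouse neuroblastoma line. Compounds are applied in a qHTS concentration series for 40 hr at 37 °C.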

[4] = Cell Viability - NIH 3T3 (AID 541); settings: NIH 3T3 cell viability, qHTS; activity change, negative = cytotoxicity: at 92.2 µM (top of the series); further: nearly all actives have a fitted effect of over 25% in size; further: potency means the concentration at half of the fitted maximal effect
Text: (§1) NIH Chemical Genomics Center [NCGC]
(§2) NIH Molecular Libraries Screening Centers Network [MLSCN]
(§3) National Institutes of Environmental Health Sciences [NIEHS]
(§4) National Toxicology Program [NTP]
We have developed a 1536-well cell-based assay for quantitative high throughput screening (qHTS) against a number of cell lines to determine in vitro cytotoxicity of small molecules. This particular assay uses the NIH 3T3 fibroblast cell line which is established from NIH Swiss mouse embryo.
(§5) NCGC Assay Protocol Summary:
The CellTiter-Glo luminescent cell viability assay (Promega) is a homogeneous method to measure the number of viable cells in culture. The end point readout of this assay is based on quantitation of intracellular ATP, an indicator of metabolic activity, using the luciferase reaction. Luciferase catalyzes the oxidation of beetle Luciferin to oxyluciferin and light in the presence of ATP. The luminescent signal is proportional to amount of ATP present.
Using the CellTiter-Glo luminescent cell viability assay, the amount of cellular ATP was measured in the NIH 3T3 cell line with complete culture medium following compound treatment for 40 hours. The assay was performed in opaque white Kalypsys 1536-well plates. In the screen, tamoxifen and doxorubicin were used as positive controls. Library compounds were measured for their ability to cause acute toxicity in the cell line, as reflected by a decrease in intracellular ATP levels, in a concentration-dependent manner. […] AC50 values were determined from concentration-response data modeled with the standard Hill equation.
qHTS protocol for CellTiter Glo NIH 3T3 cellular assay
(§6) [Step] [Parameter] [Value] [Description]
1. Reagent; 5 uL; 1000 NIH 3T3 cells/well
(§7) 2. Time; 5 hr; 37 °C incubation
4. Controls; 23 nL; Tamoxifen 0.34 uM to 100 uM & Doxorubicin 0.02 nM to 100 uM
5. Time; 40 hr; 37 °C incubation
6. Reagent; 5 uL; CellTiter Glo reagent
(§8) 7. Time; 20 min; Room Temperature
(§9) 8. Detection; Luminescence; Viewlux plate reader
Keywords: cell viability, cytotoxicity, NIH 3T3 cell line, luminescence, NTPHTS, NTPHTS_NCGC, NIEHS, EPA, DSSTox, MLSMR, MLSCN, NIH Roadmap, qHTS, NCGC

[5] = Cell Viability - HUV-EC-C (AID 542); settings: HUV-EC-C endothelial cell viability, qHTS; series mostly up to 92.2 µM; further: nearly all actives have a fitted effect of over 35% in size; further: potency means the concentration at half of the fitted maximal effect
Procedure, shortened: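 Cells were seeded at 1000 per well and incubated 5 hr at 37 °C before compound addition. After 40 hr at 37 °C, CellTiter-Glo reagent was added for 20 min and luminescence read. AC50 values came from Hill-equation modelling.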

[6] = Cell Viability - H-4-II-E (AID 543); settings: H-4-II-E rat hepatoma viability; series mostly up to 92.2 µM; further: nearly all actives have a fitted effect of over 35% in size; further: potency means the concentration at half of the fitted maximal effect
Procedure, shortened: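 Cells seeded at 1500 per well and rested 5 hr; compounds added; 40 hr incubation at 37 °C; CellTiter-Glo added, 20 min at room temperature; luminescence read. Hill-equation fits gave AC50.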

[7] = Cell Viability - SH-SY5Y (AID 544); settings: SH-SY5Y neuroblastoma cell viability; series mostly up to 92.2 µM; further: nearly all actives have a fitted effect of over 55% in size; further: potency means the concentration at half of the fitted maximal effect
Procedure, shortened: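 Cells were plated at 1500 per well and allowed 5 hr at 37 °C. Compounds were added across a concentration range and incubated 40 hr at 37 °C. CellTiter-Glo was added for 20 min at room temperature before luminescence reading.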

[8] = Cell Viability - Renal Proximal Tubule (AID 545); settings: renal proximal tubule cells viability; series mostly up to 91.7 µM; further: nearly all actives have a fitted effect of over 40% in size; further: potency means the concentration at half of the fitted maximal effect
Procedure, shortened: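 Cytotoxicity is scored as a concentration-dependent drop in cellular ATP in primary rat renal proximal tubule cells exposed for 40 hr. AC50 derives from Hill modelling.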

[9] = Cell Viability - Mesenchymal (AID 546); settings: mesenchymal cells viability, qHTS; activity change, negative = cytotoxicity: at 91.7 µM (top of the series);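 further: cells exposed to compound for 40 hours before reading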; further: potency means the concentration at half of the fitted maximal effect
Procedure, shortened: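 Human renal mesenchymal cells (glomerulus-derived), 1000 cells/well, 5 hr 37 °C pre-incubation; compound 40 hr, 37 °C; CellTiter-Glo, 20 min RT; luminescence; AC50 via Hill equation.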

[10] = Cellular Toxicity (caspase-3) HepG2 (AID 654); settings: HepG2 caspase-3 activation, luminescence; series mostly up to 92.2 µM; further: potency means the concentration at half of the fitted maximal effect;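 on caspase-3 activation: cells exposed to compound for 16 hours before reading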
Text: as §1, §2, §3, §4
We have developed a 1536-well cell-based assay for quantitative high throughput screening (qHTS) against a number of cell lines to determine in vitro caspase 3/7 of small molecules. This particular assay uses the HepG2 cell line which is derived from human hepatocellular carcinoma.
as §5
The Caspase-Glo 3/7 assay (Promega) is a homogeneous method to measure caspase-3 and caspase-7 activities in cultured cells. The quantitation of caspase 3/7 activity is based on the cleavage of a peptide-aminoluciferin substrate. After caspase cleaves the substrate the free aminoluciferin is liberated and serves as the substrate of luciferase, which generates the light. The luminescent signal is proportional to amount of caspase 3/7 activity present.
Using the Caspase-Glo 3/7 assay, the amount of caspase 3/7 activity was measured in the HepG2 cell line with complete culture medium following compound treatment for 16 hours. The assay was performed in opaque white 1536-well plates. In the screen, tamoxifen and doxorubicin were used as positive controls. Library compounds were measured for their ability to cause the activation of caspase 3/7 in the cell line, as reflected by an increase in luminescence signal, in a concentration-dependent manner. Data were normalized to the controls for basal activity (DMSO only) and 100% stimulation (100 uM tamoxifen). AC50 values were determined from concentration-response data modeled with the standard Hill equation.
qHTS protocol for caspase 3/7 assay in HepG2 cells
as §6
1. Reagent; 5 uL; 1500 HepG2 cells/well
as §7
4. Controls; 23 nL; Tamoxifen 0.23 uM to 100 uM & Doxorubicin 7.0 pM to 100 uM
5. Time; 16 hr; 37 °C incubation
6. Reagent; 5 uL; Caspase-Glo 3/7 reagent
as §8, §9
Keywords: caspase 3/7, apoptosis, HepG2 cell line, luminescence, NTPHTS, NTPHTS_NCGC, NIEHS, EPA, DSSTox, MLSMR, MLSCN, NIH Roadmap, qHTS, NCGC

COC(=O)C1=CCCN(C)C1
Potency [1]: > 46 µM (inactive) and > 20.6 µM (inactive) | outcome [2]: inactive

COc1ccc(C(=O)N2CCCC2=O)cc1
Potency [1]: > 46 µM (inactive) and > 20.6 µM (inactive) | outcome [2]: inactive

C[N+]1(C)[C@@H]2CC[C@H]1CC(OC(=O)C(CO)c1ccccc1)C2 (stereo not given in full)
Potency [1]: > 20.6 µM (inactive)

Oc1ccc2[nH]cc(CCCCN3CC=C(c4ccccc4)CC3)c2c1
Potency [1]: > 46 µM (inactive)

C[C@H](N)[C@H](O)c1ccc(O)c(O)c1
outcome [2]: inactive

Oc1c(Br)cc(Br)cc1Br
outcome [2]: inactive | Potency [3]: inactive | Potency [4]: inactive | Potency [5]: inactive | Potency [6]: inactive | Potency [7]: inactive | Potency [8]: inactive | Potency [9]: inactive | Potency [10]: inactive

CC(C)[N+](C)(CCC(C(N)=O)(c1ccccc1)c1ccccc1)C(C)C
Potency [1]: > 20.6 µM (inactive) | outcome [2]: inactive

CCC(=O)O[C@H]1CC[C@H]2[C@@H]3CCC4=CC(=O)CC[C@]4(C)[C@H]3CC[C@]12C
Potency [1]: > 20.6 µM (inactive) | outcome [2]: inactive

O=C(CCCN1CCC(n2c(=O)[nH]c3ccccc32)CC1)c1ccc(F)cc1
Potency [1]: > 20.6 µM (inactive) | outcome [2]: inactive

COP(=O)(OC)OC=C(Cl)Cl
outcome [2]: inactive | Potency [3]: inactive | Potency [4]: 12.6 µM (active) | Potency [5]: inactive | Potency [6]: inactive | Potency [7]: 15.8 µM (active) | Potency [8]: inactive | Potency [9]: inactive | Potency [10]: inactive

COc1ccc(CN2CCNCC2)c(OC)c1OC
Potency [1]: > 20.6 µM (inactive) | outcome [2]: inactive

CNC(=O)Oc1cccc2ccccc12
outcome [2]: inactive | Potency [3]: inactive | Potency [5]: inactive | Potency [6]: inactive | Potency [8]: inactive | Potency [9]: inactive | Potency [10]: inactive

COP(=O)(OC)C(O)C(Cl)(Cl)Cl (stereo not given)
Potency [1]: > 20.6 µM (inactive)

O=C(CCl)c1ccc(Cl)cc1Cl
outcome [2]: inactive | Potency [3]: 31.6 µM (active) | activity change, negative = cytotoxicity [4]: -145% (active) | Potency [6]: 10 µM (active) | Potency [7]: 1.26 µM (active) | Potency [9]: 31.6 µM (active) | Potency [10]: inactive

O=C1NCN(c2ccccc2)C12CCN(CCCOc1ccc(F)cc1)CC2
Potency [1]: > 46 µM (inactive) | outcome [2]: inactive

c1ccc2nc(N3CCNCC3)ccc2c1
Potency [1]: > 46 µM (inactive) and > 20.6 µM (inactive) | outcome [2]: inactive

CN(C)C(=S)SSC(=S)N(C)C
outcome [2]: inactive | Potency [3]: 5.01 µM (active) | Potency [5]: 15.8 µM (active) | Potency [6]: 3.98 µM (active) | Potency [7]: 0.0158 µM (active) | Potency [8]: 20 µM (active) | activity change, negative = cytotoxicity [9]: -103% (active) | Potency [10]: inactive

CN1[C@@H]2CC[C@H]1CC(OC(=O)c1cc(Cl)cc(Cl)c1)C2 (stereo not given in full)
Potency [1]: > 46 µM (inactive) | outcome [2]: inactive

OC(c1ccccc1)(c1ccccc1)C1CCNCC1
Potency [1]: > 20.6 µM (inactive) | outcome [2]: inactive

NC(=O)CN1CCCC1=O
Potency [1]: > 46 µM (inactive) and > 20.6 µM (inactive) | outcome [2]: inactive

C[C@@H]1C[C@@H]([C@H](O)CC2CC(=O)NC(=O)C2)C(=O)[C@@H](C)C1
outcome [2]: inactive | Potency [3]: 0.126 µM (active) | Potency [4]: 100 nM (active) and 126 nM (active) | Potency [5]: 0.1 µM (active) | Potency [6]: 126 nM (active) and 100 nM (active) | Potency [7]: 63.1 nM (active) and inactive | Potency [9]: 79.4 nM (active) and 50.1 nM (active) | Potency [10]: inactive

O=C(O)c1nn(Cc2ccc(Cl)cc2Cl)c2ccccc12
Potency [1]: > 46 µM (inactive) | outcome [2]: inactive

CCCCCCCCC(=O)NCc1ccc(O)c(OC)c1
Potency [1]: > 46 µM (inactive)

CCCCCCCCCCCC[N+](C)(C)CCOc1ccccc1
outcome [2]: inactive | Potency [3]: 7.94 µM (active) | activity change, negative = cytotoxicity [4]: -137% (active) | Potency [5]: 31.6 µM (active) | Potency [6]: 39.8 µM (active) | Potency [7]: inactive | Potency [8]: 12.6 µM (active) | Potency [9]: 25.1 µM (active) | Potency [10]: 39.8 µM (active)

CC[n+]1c(-c2ccccc2)c2cc(N)ccc2c2ccc(N)cc21
activity change, negative = cytotoxicity [3]: -81.5% (active) | Potency [9]: 31.6 µM (active) | Potency [10]: inactive

Cc1ccc(O)cc1
outcome [2]: inactive
